Records with an inconclusive call do not appear. Calls come from the whole dose curve; as a rule, active = well fitted inhibition curve with a large enough effect; inconclusive = small, poorly fitted or top-dose-only effect; inactive = no such curve, though single readings can be large or run the other way.
Assay: Confirmatory fluorescence-based thiol-reactive (MSTI) qHTS assay for identification of artifact compounds
Details: MSTI thiol-reactivity probe, 1 h; series mostly up to 39.2 µM; activity change, negative = inhibition: at the top concentration
Outline: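 Compounds (qHTS) incubated 1 h at room temperature, light-protected, with 4 uM MSTI in 1X PBS pH 7.4, 2% DMSO. Fluorescence at 525/598 nm normalized to Acetyl-MSTI and MSTI, fitted to Hill equation.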

Activity change, negative = inhibition, inactive:
O=C(CCn1c(=O)c2cccn2c2cccnc21)N1CCN(c2ccccc2F)CC1 79.7%
CC1(C)S[C@@H]2[C@H](NC(=O)C3(N)CCCCC3)C(=O)N2[C@H]1C(=O)O 29.3%
Fc1ccc(-c2cc(-c3ccc(F)cc3)c3c(n2)-c2cc(F)ccc2OC3)cc1 153%
COc1ccc(-c2coc3cc(O)ccc3c2=O)c(OC)c1O 1.63%
COC(=O)c1c(NC(=O)COc2ccc(C(C)C)cc2)sc2c1CCCC2 34%
COc1ccc(NC(=O)c2ccco2)cc1NC(=O)c1ccccc1[N+](=O)[O-] -13.1%
COc1ccccc1Cc1nc2ccccc2nc1SCC(=O)Nc1c(C)cccc1C 5.83%
Cc1ccccc1C(=O)Nc1cc(C)c(O)c(-c2nc3ccccc3o2)c1 86.6%
Oc1c(C(c2ccccc2F)N2CCN(Cc3ccccc3)CC2)sc2nc(-c3ccco3)nn12 (stereo unspecified) 101%
CCCS(=O)(=O)N1CC(=O)N(c2ccc(C)cc2)C(C)(C(=O)NC2CCCCCC2)C1 (stereo unspecified) 130%
CCOc1ccc(NC(=O)CSc2nnc3scc(-c4ccccc4)n23)cc1 166%
O=S1(=O)N=C(Oc2ccc(Br)cc2)c2ccccc21 10.1%
CC1(C)S[C@@H]2[C@H](NC(=O)[C@H](N)c3ccccc3)C(=O)N2[C@H]1C(=O)O 129%
O=C(/C=C/c1ccc(O)c(O)c1)OC1C[C@](O)(C(=O)O)C[C@@H](O)[C@H]1O (stereo partly specified) 0.358%
CN(Cc1ccccc1)c1ncnc2c1nc1n2CCCC1 90%
COc1ccc(C(=O)NCC(=O)OCC(=O)c2cccc3ccccc23)cc1 106%

— PubChem BioAssay AID1845226 (National Center for Advancing Translational Sciences (NCATS), 2023)
